Results filed as inconclusive are left out. Calls of active or inactive are those of the source. Rule for the calls: active = hit-call score of the fitted dose curve at least 0.9, where 1 is the maximum; inconclusive = response in the unintended direction; inactive = score below 0.9.
Tested on: TPO (gene 7173)
Experiment: CCTE_GLTED_hTPO: CCTE's human Thyroperoxidase (hTPO) Inhibition Assay, Great Lakes Toxicology and Ecology Division (GLTED) Lab
Experimental: CCTE_GLTED_hTPO is a cell-free, single-readout assay designed to test the inhibitory activity of chemicals toward human thyroperoxidase (TPO) protein. Uninhibited enzyme converts Amplex UltraRed to a fluorescent product. Measurements were taken 0.5 hour after chemical dosing in a 96-well plate. CCTE_GLTED_hTPO is the assay component measured from the CCTE_GLTED_hTPO assay. It is designed to make measurements of enzyme activity, a form of enzyme reporter, as detected with […] by Fluorescence technology.Data from the assay component CCTE_GLTED_hTPO was analyzed at the assay endpoint CCTE_GLTED_hTPO in the positive analysis fitting direction relative to DMSO as the negative control and baseline of activity. Using a type of enzyme reporter (the Amplex UltraRed assay), loss-of-signal activity can be used to understand decreased peroxidase activity in the presence of excess […]. To generalize the intended target to other relatable targets, this assay endpoint is annotated to the 'oxidoreductase' intended target family, where the subfamily is 'peroxidase'.
[…]

| Structure (SMILES) | AC50 | outcome |
| --- | --- | --- |
| O=S(=O)(O)C(F)(F)C(F)(F)C(F)(F)C(F)(F)C(F)(F)C(F)(F)C(F)(F)C(F)(F)F | 285 µM (active) |  |
| O=C(O)C(F)(OC(F)(F)C(F)(F)C(F)(F)F)C(F)(F)F (stereo not drawn) | 40.2 µM (active) |  |
| O=C(O)C(F)(F)C(F)(F)C(F)(F)C(F)(F)C(F)(F)C(F)(F)C(F)(F)C(F)(F)F |  | inactive |

— PubChem BioAssay AID2284326 (EPA ToxCast)
